From PubChem BioAssay AID463173 (ICCB-Longwood Screening Facility, Harvard Medical School, 2010) come the findings set out here.

Out of some 52,000 compounds screened, about 4,300 (8.3%) were called active. This is one part of a sample in which actives are shown more often than they occur. Cut-off read from the data, not from the text of the source: active = survival mostly below about 52% (no sharp cut-off); inactive = mostly above about 56%.

The test deals with DeltatarO mutant. In words: growth inhibition of S. aureus wild type versus tarO mutant, primary screen, teichoic acid synthesis inhibitors, RN4220, OD600 (AID 463173). The settings on record: OD600, 18 h, stronger effect = lower value, screened at 18.75 µg/mL (by protocol).
With `CC(C)c1ccc(NS(=O)(=O)c2ccc3[nH]cc(C(=O)NCC4CCCO4)c(=O)c3c2)cc1` (configuration not stated), the survival is 81% (inactive).

With `O=C(Nc1sc2c(c1C(=O)c1ccccc1)CCCC2)c1ccco1`, the survival was 73% (inactive).

In the case of `Cc1cccc(N(CC(=O)NCCSCc2ccc(Cl)cc2)S(C)(=O)=O)c1C`, the survival is 33% (active).

Regarding `O=C(c1ccccc1Cl)N(Cc1ccco1)Cc1cc2cc3c(cc2nc1Cl)OCO3`, the survival is 103% (inactive).

Consider `Cc1cccc(-n2c3c(cc(-c4nc(-c5ccc(Cl)cc5)cs4)c2=O)C(=O)CC(C)(C)C3)c1`, for which the survival was 62% (active).

As to `CCc1ccc(NC(=O)Cn2c(=O)n(CCC(=O)NCc3ccc4c(c3)OCO4)c(=O)c3ccccc32)cc1`, the survival is 91% (inactive).

On to `O=C(Cn1ccc2cc(S(=O)(=O)N3CCCCC3)ccc21)NCc1cccc(Cl)c1`, for which the survival is 117% (inactive).

Turning to `Cc1ccc(/C=C(\C#N)c2nc3ccccc3c(=O)[nH]2)cc1`, the survival was 93% (inactive).

For the compound `CCOc1ccc(N(C(=O)Cn2nnc3ccccc32)C(C(=O)NCc2ccccc2)c2ccc(OC)cc2)cc1` (configuration not stated), the survival is 52% (inactive).

Consider `Cc1oc(-c2cccc(Cl)c2)nc1CN1CCC(C(=O)NCCCN2CCN(c3ccc(F)cc3)CC2)CC1`, for which the survival was 119% (inactive).

On to `O=C(CSc1ccc(-c2ccccn2)nn1)Nc1ccc(F)cc1F`, for which the survival was 38% (inactive).

For `COc1ccc(C(=O)Nc2nnc(S(=O)(=O)N3CCCCCC3)s2)cc1OC`, the survival was 80% (inactive).

With `CCOC(=O)C(CC)Sc1ncnc2sc3c(c12)CCCC3` (configuration not stated), the survival is -7% (active).

For `Cc1cccc(NC(=O)C2CCCN(c3nnc(-n4c(C)ccc4C)s3)C2)c1C` (configuration not stated), the survival was 75% (inactive).

Regarding `Cc1cccc(N(C)C(=O)Cc2c(C(=O)O)[nH]c3ccccc23)c1`, the survival is 134% (inactive).

As for `COc1ccc(NC(=O)c2cc3cc(C)ccc3[nH]2)cc1`, the survival is 100% (inactive).

For the compound `O=C(NCCC1=CCCCC1)C1CCN(C(=O)N2CCOc3ccccc32)CC1`, the survival was 72% (inactive).

Take `Oc1c(C(c2cccc(Cl)c2)N2CCOCC2)sc2nc(-c3ccco3)nn12` (configuration not stated): the survival is 84% (inactive).

In the case of `Cc1ccc(-n2nc3ccc(NC(=O)c4cc5ccccc5o4)cc3n2)cc1`, the survival was 70% (inactive).

As for `CCN(C(=O)Cn1ncc2c(=O)oc3ccccc3c21)c1ccccc1F`, the survival is 118% (inactive).

As for `CCCCn1c(SCC(=O)c2ccccc2)nc2sc3c(c2c1=O)CCCC3`, the survival is 44% (active).

In the case of `CCOc1ccc(-c2nnc(SCC(=O)c3ccc(F)cc3)n2-c2ccccc2)cc1`, the survival is 168% (inactive).

As to `Cc1ccc(C)c(NC(=O)CN2C(=O)C3(SCC(=O)N3c3ccc(C)c(C)c3)c3ccccc32)c1` (configuration not stated), the survival is 80% (inactive).

For the compound `c1ccc(-c2noc(-c3cccnc3NCc3ccco3)n2)cc1`, the survival is 60% (active).

Take `CCC(Sc1nc2ncccc2o1)C(=O)Nc1ccc(OC)c(OC)c1` (configuration not stated): the survival was 79% (inactive).

Take `COc1cccc(-c2noc(C3CCCN(S(=O)(=O)c4ccccc4F)C3)n2)c1` (configuration not stated): the survival was 65% (inactive).

Regarding `O=C(Cn1cnc2nc3c(cc2c1=O)CCCC3)Nc1ccc(F)cc1Cl`, the survival was 88% (inactive).

On to `CN(c1ccc(Cl)cc1)S(=O)(=O)c1nnc(NC(=O)C2CCCCC2)s1`, for which the survival was 106% (inactive).

As to `COc1ccc(NC(=O)N(Cc2ccco2)C2CCN(C(C)=O)CC2)c(OC)c1`, the survival is 88% (inactive).

On to `CCc1ccccc1NC(=O)c1ccc2c(c1)N(Cc1cccc(Cl)c1)C(=O)c1ccccc1S2(=O)=O`, for which the survival was 81% (inactive).

On to `Brc1ccc(-c2csc(NN=C3CCCC3)n2)cc1`, for which the survival was 102% (inactive).

On to `Cc1ccc(CN2c3ccccc3-c3nc(SCC(=O)NCCc4ccccc4)ncc3S2(=O)=O)cc1`, for which the survival is 55% (inactive).

As for `CCn1cc(C(=O)N2CCN(c3ccccc3F)CC2)c(=O)c2cc(S(=O)(=O)N(C)C3CCCCC3)ccc21`, the survival is 79% (inactive).

For `CCOc1ccc(S(=O)(=O)NCCc2sc(-c3ccc(C)cc3)nc2C)cc1`, the survival was 102% (inactive).

As for `COc1ccc(N2CCN(C(=O)c3ccc4c(c3)CCN4S(C)(=O)=O)CC2)cc1`, the survival was 57% (inactive).

Consider `Cc1ccc(Cl)cc1-n1nnc(-c2nsc(NC(=O)c3ccccc3Cl)n2)c1C`, for which the survival is 6% (active).

For `CCOC(=O)C1CCC(CN(Cc2c(Cl)cccc2Cl)S(=O)(=O)c2ccc(Cl)cc2)CC1` (configuration not stated), the survival is 81% (inactive).

With `CCCCNC(=O)CCCn1c(=O)c2ccccc2n(Cc2c(C)cc(C)cc2C)c1=O`, the survival was 90% (inactive).

In the case of `Cc1cc(C)c(S(=O)(=O)N2CCN(Cc3ccc4c(c3)OCO4)CC2)cc1C`, the survival is 13% (active).

Take `COc1nc(C)ccc1-c1noc(-c2ccccc2)n1`: the survival was 102% (inactive).

As to `Cc1ccc(C)c(-c2nc(Cn3c(=O)cc(-c4ccccc4)c4c(C)nn(C)c43)c(C)o2)c1`, the survival is 130% (inactive).

For `Cc1ccc(NC(=O)/C(C#N)=C/c2cc(C)n(-c3ccc(Br)cc3)c2C)cc1C`, the survival is 65% (inactive).

Take `Cc1ccc(NC(=O)/C(C#N)=C/c2cc(C)n(-c3ccc(F)cc3)c2C)cc1C`: the survival is 65% (inactive).

As to `COC(=O)c1cc(NC(=O)CCc2c(C)nc3c4c(C)cc(C)nc4nn3c2C)cc(C(=O)OC)c1`, the survival is 56% (active).

In the case of `Cc1ccc(CCNc2ncnc3onc(-c4ccc(Cl)cc4)c23)cc1`, the survival is 46% (inactive).

For `COCCn1c(C)cc(O)c(C(c2ccccc2)N2CCN(CCO)CC2)c1=O` (configuration not stated), the survival is 32% (active).

Take `CCC(=O)Nc1nnc(S(=O)(=O)N(C)Cc2ccc(Cl)cc2)s1`: the survival is 94% (inactive).

Consider `COc1ccc(S(=O)(=O)c2cnc3ccc(Cl)cc3c2N2CCCCC2C)cc1` (configuration not stated), for which the survival was 134% (inactive).

For `O=[N+]([O-])c1cc(-c2nc(-c3ccccc3)no2)ccc1N1CCCC1`, the survival was 63% (inactive).

Consider `Clc1ccccc1CN1CCN(Cc2ccco2)CC1`, for which the survival is 86% (inactive).

With `Cc1ccc(NC(=O)c2oc3ccc(S(=O)(=O)N(C)C4CCCCC4)cc3c2C)cc1Cl`, the survival was 95% (inactive).

For `CCc1cccc(C)c1NC(=O)Cn1ncc2c3ccccc3n(Cc3ccccc3)c2c1=O`, the survival is 86% (inactive).

For the compound `O=C(Nc1ccccc1O)c1csc2c1CCCC2`, the survival was 80% (inactive).

With `COc1ccc(S(=O)(=O)NCCc2cn3ccsc3n2)cc1OC`, the survival is -1% (active).

`CCOC(=O)c1c(S(=O)(=O)NCC(=O)Nc2ccc(C)c(N(C)C)c2)c(C)n(C)c1C`: the survival was 79% (inactive).

Consider `CCOc1ccc(Cn2c(CNS(=O)(=O)c3ccc(CC)cc3)nc3cccnc32)cc1`, for which the survival is 95% (inactive).

As to `O=C1c2[nH]nc(-c3ccccc3O)c2C(c2cccc(OCc3ccccc3)c2)N1CCO` (configuration not stated), the survival is 67% (inactive).

Turning to `COc1ccc(-c2noc(C3CC(=O)N(c4ccc5c(c4)OCCO5)C3)n2)c(OC)c1` (configuration not stated), the survival is 98% (inactive).

In the case of `Cc1ccc(-n2c(SCC(=O)NCc3ccccc3)nc3n[nH]c(C)c3c2=N)cc1Cl`, the survival was -5% (active).

In the case of `CCc1ccc(NC(=O)c2ccc(F)c(S(=O)(=O)NC3CCCCCC3)c2)cc1`, the survival was -2% (active).

On to `Cc1cccc(NC(c2nnc(-c3ccccc3)o2)c2ccc(F)cc2Cl)c1C` (configuration not stated), for which the survival was 61% (inactive).

In the case of `Cc1cc(OCC(=O)Nc2cc(-c3nc4ncccc4o3)ccc2C)ccc1Cl`, the survival is 50% (inactive).

Take `COc1ccc(CCNC(=O)Cc2c(C)c3c(cc(C)c4c(C)c(C)oc43)oc2=O)cc1OC`: the survival is 83% (inactive).

As for `c1ccc(-c2cnnn2-c2ccccc2)cc1`, the survival was 87% (inactive).

`COc1ccc(N2CCN(C(=O)c3c(C)nn(-c4ccc(F)cc4)c3-n3cccc3)CC2)cc1`: the survival is 69% (inactive).

As for `O=C(CSc1nnnn1Cc1ccccc1)NCCc1ccccc1`, the survival was 89% (inactive).

With `O=C(CSc1nc2c([nH]c3ccccc32)c(=O)n1-c1ccc(Cl)cc1)N1CCCCCC1`, the survival is 76% (inactive).

As to `Cc1ccc(-c2nc3ncccc3o2)cc1NC(=O)c1ccc(-c2cccc(Cl)c2C)o1`, the survival was 56% (inactive).

As for `CCOC(=O)c1nnc2c(-c3ccc(Cl)cc3)c(C)nn2c1C`, the survival is 49% (inactive).

Consider `CC(=O)c1ccc(NC(=O)CC2Nc3cccc4cccc(c34)NC2=O)cc1` (configuration not stated), for which the survival was 72% (inactive).

On to `CCN(C(=O)c1cc2c(=O)oc3ccccc3c2s1)c1cccc(C(F)(F)F)c1`, for which the survival is 145% (inactive).

`Cc1ccccc1-c1noc(-c2ccccc2OCC(=O)Nc2ccccc2[N+](=O)[O-])n1`: the survival is 45% (inactive).

As to `CCS(=O)(=O)CCSc1nc(-c2ccc(Br)cc2)cc(-c2ccccc2)c1C#N`, the survival is 85% (inactive).

As to `COC(=O)CNC(=O)C1CCN(c2nc(C)cc(-c3ccccc3)n2)CC1`, the survival is 96% (inactive).

For `O=C(c1cccs1)N1CCC(Cc2ccccc2)CC1`, the survival was 86% (inactive).

For the compound `CCOc1ccc(CN2C(=O)c3ccccc3C2C(=O)NCCc2ccc(OC)c(OC)c2)cc1` (configuration not stated), the survival was 88% (inactive).

On to `Cc1cc2ccccc2n1-c1ccc(C(=O)N2CCC(C(=O)NCc3ccc(F)cc3)CC2)s1`, for which the survival was 6% (active).

Consider `Cc1ccc(-c2cnc(NCc3c(F)cccc3Cl)n2C)cc1`, for which the survival is -4% (active).

For the compound `Cc1nn(Cc2ccc(F)cc2)c(C)c1NC(=O)c1noc2c1CCc1ccccc1-2`, the survival is 63% (inactive).

Regarding `CCOc1ccc(N(C(=O)c2ccc(Cl)cc2)S(=O)(=O)c2ccc3c(c2)n(C)c(=O)n3C)cc1`, the survival is 37% (active).

For the compound `CCS(=O)(=O)c1ncc(Cl)c(C(=O)Nc2ccccc2)n1`, the survival is 52% (inactive).

As for `COc1ccc(OCCn2cc(C(=O)C3CCCCC3)c3ccccc32)cc1`, the survival was 13% (active).

Consider `COc1ccc(CCn2c(=O)c3cccnc3n(CC(=O)Nc3c(C)cc(C)cc3C)c2=O)cc1OC`, for which the survival is 90% (inactive).

In the case of `O=C(Nc1cccc(Br)c1)c1cc(-c2ccc3c(c2)OCCO3)on1`, the survival is 47% (inactive).

As for `COc1cc(Cl)c(C)cc1NC(=O)c1cc2c(s1)-c1c(C)cccc1OC2`, the survival was 90% (inactive).

As to `Cc1sc2ncn(CC(=O)N3CCN(c4ccc(F)cc4)CC3)c(=O)c2c1S(=O)(=O)N1CCC(C)CC1`, the survival was 75% (inactive).

Turning to `Cc1nc2c3ccccc3nc(NNC(=O)CCC(=O)O)n2n1`, the survival is 94% (inactive).

For `Cc1c(C)c2cc3c(c(C)c2oc1=O)OCN(CCc1ccccc1)C3`, the survival was 77% (inactive).

For the compound `C(#Cc1ccccc1)CN1CCCCC1`, the survival is 107% (inactive).

`O=C(NC1CC(=O)N(c2ccccc2)C1)c1ccc(S(=O)(=O)N2CCCCC2)cc1` (configuration not stated): the survival was 17% (active).

On to `CCCCCOc1ccccc1Cn1c(=O)oc2ccc(C)cc21`, for which the survival was 5% (active).

`Cc1ccc(CCNC(=O)CCc2cn(Cc3ccccc3C)c3ccccc23)cc1`: the survival was 68% (inactive).
